Measured values reported in PubChem BioAssay (NCI).
The panel holds about 83,000 compounds, 20% with a hit somewhere; the sample as a whole holds those more often.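 Negative percent growth values reflect cell death: -40 means 40% of the cells present at the start died, and -100 means all died.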 Values without a mark were called inactive. Activity calls are given as the source filed them. How the source made its calls: active means growth percent below 10; inactive means the rest.

Key:
Assay in all cases: NCI-60 one-dose screen, 48 h (100 = growth as untreated, 0 = no growth, -100 = all killed)
[1] = test system: HCT-15 colon; conditions: 10 µM unless noted
[2] = test system: HT29 colon; conditions: 10 µM unless noted
[3] = test system: SNB-75 CNS; conditions: 10 µM unless noted
[4] = test system: SNB-19 CNS; conditions: 10 µM unless noted
[5] = test system: U251 CNS; conditions: 10 µM unless noted
[6] = test system: PC-3 prostate; conditions: 10 µM unless noted
[7] = test system: SK-MEL-5 melanoma; conditions: 10 µM unless noted
[8] = test system: UACC-62 melanoma; conditions: 10 µM unless noted
[9] = test system: SK-MEL-28 melanoma; conditions: 10 µM unless noted
[10] = test system: LOX IMVI melanoma; conditions: 10 µM

SMILES | growth [1] | growth [2] | growth [3] | growth [4] | growth [5] | growth [6] | growth [7] | growth [8] | growth [9] | growth [10]
Cc1ccccc1NC(=O)Oc1ccc(Cl)cc1C(=O)c1ccccc1 | 94.1% | 100% | 77.7% | 96% | 87.6% | 95.2% | 97.3% | 85.4% | 106% | –
NCCCN1CCCC1=O | 116% | 112% | 116% | 95.3% | 108% | 96.9% | 100% | 96.4% | 111% | –
COC(=O)C1(CC(C)=O)NC(=S)NC(=O)C1C#N (centres undefined) | 106% | 104% | 112% | 98.4% | 109% | 119% | 100% | 103% | 118% | –
OCC1OC(n2ccc3c2ncn2ncnc32)C(O)C1O (centres undefined) | 26.9% | 14.2% | 58.6% | 50.3% | 78.6% | 14.6% | 45.4% | 61.2% | 92.5% | 12.9%
COc1cc(OC)c(NC(=O)C(Sc2nc(C)cc(C)c2C#N)c2ccccc2)cc1Cl (centres undefined) | 97.7% | 107% | 27.4% | 94.1% | 87.3% | 102% | 102% | 94.6% | 105% | 89.6%
CCCCCC#CC(=O)O | 105% | 99.5% | 99.7% | 108% | 98.4% | 98.2% | 111% | 104% | 113% | 104%
CC1CN(CCO)CC(C)O1 (centres undefined) | 102% | 114% | 96.5% | 102% | 102% | 104% | 102% | 94.1% | 104% | –
C/C(O)=C(/C=N\C(=S)Nc1ccc(S(=O)(=O)Nc2nccs2)cc1)C(=O)Nc1ccccc1C | 102% | 116% | 89% | 92.7% | 84% | 84.9% | 93% | 81.8% | 110% | 92%
CN1C(=O)NC(c2ccc(Cl)cc2)(c2ccc(Cl)cc2)C1=O | 106% | 93% | 84.2% | 105% | 94.9% | 84.6% | 98.9% | 83.8% | 102% | 96.2%
Nc1c(O)c(S(=O)(=O)O)c(O)c2c1C(=O)c1ccccc1C2=O | 15.9% | 14% | 24.7% | 26.2% | 20.2% | 23.8% | 5.72% (active) | 34.6% | 42.5% | –
CCOC(OCC)C(=O)c1ccccc1 | 104% | 92.7% | 94.1% | 103% | 95% | 85% | 96.1% | 111% | 104% | 95.4%
Cc1cc(CO)c(O)c(CO)c1 | 102% | 95.4% | 64.4% | 114% | 98.8% | 101% | 108% | 104% | 108% | 90.7%
O=C1C=CC(=O)C2=C1CCCC2 | 92.4% | 109% | 80.2% | 92.7% | 95.5% | 82.7% | 97.5% | 85.5% | 108% | –
CCCc1cccc(CCC)c1NC(=O)Nc1cc(Cl)cc(Cl)c1 | 113% | 107% | 108% | 99.5% | 101% | 101% | 94.3% | 90% | 103% | –
COc1ccc(/C=C\C(=O)/C=C/c2ccc(OC)cc2)cc1 | -13.7% (active) | 49.3% | 103% | 89.3% | 63.8% | 62.3% | 91.7% | 70.4% | 106% | –
C=C(c1ccc(N(C)C)cc1)c1ccc(N(C)C)cc1 | 6.8% (active) | -31.6% (active) | -14.5% (active) | 20.6% | 3.57% (active) | 25.7% | -0.97% (active) | -8.67% (active) | 31.5% | –

SMILES | growth [1] | growth [2] | growth [3] | growth [4] | growth [5] | growth [6] | growth [7] | growth [8] | growth [9] | growth [10]
C/C(=N\N=C(/C)c1cccc([N+](=O)[O-])c1)c1cccc([N+](=O)[O-])c1 | 100% | 87.9% | 83.8% | 80.7% | 91.1% | 86.7% | 94.3% | 93.2% | 101% | 91.6%
C1C[S+]2CC[S+]1CC2 | 105% | 98.9% | 117% | 103% | 96.4% | 101% | 98.8% | 104% | 118% | 95.8%
O=C(NCc1ccco1)Nc1cccc2c(NC(=O)NCc3ccco3)cccc12 | 99.2% [100 µM] | 55.2% [100 µM] | 49.7% [100 µM] | 52.6% [100 µM] | 64.8% [100 µM] | 42.9% [100 µM] | 90% [100 µM] | 96.6% [100 µM] | 91.3% [100 µM] | –
O=C1NC(=O)/C(=C\c2ccncc2)N1 | 98.7% | 99.7% | 92% | 101% | 100% | 96.3% | 97.2% | 95.8% | 101% | 100%
OCCNc1ccccc1 | 105% | 104% | 91.3% | 116% | 97.6% | 95.7% | – | 109% | 107% | 94.3%
CN(CCCN(C)CCC1CCCCC1)CCC1CCCCC1 | 8.41% (active) | 3.68% (active) | -0.933% (active) | 77.3% | 11.1% | 43.2% | -100% (active) | – | -84.9% (active) | -4.45% (active)
O=S1(=O)c2ccccc2Oc2ccccc21 | 101% | 99.6% | 80.5% | 104% | 94% | 92.7% | – | 102% | 99.4% | 102%
C=CC(=O)OC1CCC(C(C)(C)CC)CC1 (centres undefined) | 98.2% | 112% | 95.4% | 109% | 116% | 104% | – | 109% | 110% | 101%
NS(=O)(=O)c1cc(=O)[nH]c(=O)[nH]1 | 111% | 108% | 93.1% | 106% | 98% | 120% | 107% | – | 110% | 93.4%
O=C1C=Cc2ccccc2/C1=C/c1[nH]c(=O)[nH]c1O | 59.7% | 37.7% | 31.9% | 34.1% | 29.3% | 27.4% | – | 24% | 30.6% | 48.8%
NCC(O)C(O)C(O)C(O)CO (centres undefined) | 106% | 95.9% | 91.8% | 104% | 90.5% | 81.4% | 101% | – | 108% | 97.8%
CC(=O)Oc1c(Cl)cccc1-c1ccccc1 | 108% | 98.1% | 103% | 98.9% | 90% | 89.5% | 101% | – | 112% | 103%
COc1ccc(C(=O)/C(=N/Nc2ccccc2)c2ccc(OC)cc2)cc1 | 76.1% | 80.5% | 97.1% | 100% | 92.4% | 78.2% | – | 79.2% | 111% | 92.1%
NC(CSSCC(N)C(=O)O)C(=O)O (centres undefined) | 34.5% | 5.05% (active) | -3.17% (active) | -6.03% (active) | 27% | 27.3% | – | -19.3% (active) | 18.5% | 18.2%
CCCC1OC(c2ccco2)OCC1CC (centres undefined) | 97.2% | 103% | 84.2% | 98.2% | 94.8% | 92.5% | – | 91.7% | 113% | 95.1%
